High-throughput results as filed in PubChem BioAssay.
This is a sample that favours compounds with a hit; in the whole collection about 12% have one here.
BAZ2B block: qHTS Assay for Inhibitors of BAZ2B | AlphaScreen BAZ2B-H3K14Ac peptide displacement | hit rate 4.4% among 360,000 | Potency, µM (titrated, usually from 114 µM), without a hit: at the top dose activity change, negative = inhibition, usual class: inhibitors; further: on the % scale 0 is the no-effect control and ±100 the full control effect; nearly all actives have a fitted effect of over 60% in size
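AlphaScreen displacement: compounds (up to 110uM) incubated 30 min at room temperature with a preformed 50 nM BAZ2B/50 nM biotinylated H3K14Ac peptide complex in PBS pH 7.4 with Tween-20. Donor and acceptor beads at 10 ug/mL final added, 20 min light-protected before reading.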
Sfp PPTase inh: qHTS Assay for Inhibitors of Bacillus subtilis Sfp phosphopantetheinyl transferase (PPTase); 4'-phosphopantetheinyl transferase ffp (Bacillus subtilis), Q9F4F7; Biochemical Sfp PPTase activity, qHTS; Potency, µM, without a hit: largest response in the series, negative = inhibition, usual class: inhibitors; hit rate 3.5% among 310,000; AID 1490, 2009;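 further: the enzyme is Sfp with the accession as filed and its product quenches rhodamine fluorescence; 0% = enzyme reaction without inhibitor and -100% = no enzyme wells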
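Buffer: 50 mM Hepes-Na pH 7.6, 10 mM MgCl2, 0.01% Nonidet P-40, 0.01% BSA. Enzyme 15 nM, pre-exposed to compound 15 min; substrates then added and fluorescence change tracked over 30 min.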
PLK1 PBD block: qHTS for Inhibitors of PLK1-PDB (polo-like kinase 1 - polo-box domain): Primary Screen; Plk1 PBD binding of FITC phosphopeptide, fluorescence polarization; AID 720504, 2013; hit rate 2.8% among 360,000; Potency, µM, inactives show max response, negative = inhibition, usual class: inhibitors; further: series mostly up to about 57 µM; on the % scale 0 is the no-effect control and ±100 the full control effect; nearly all actives have a fitted effect of over 65% in size
JMJD2A Tudor inh: qHTS Assay for Inhibitors of JMJD2A-Tudor Domain; Lysine-specific demethylase 4A (Homo sapiens), O75164; AlphaScreen JMJD2A-Tudor / H3K4me3 peptide binding; Potency, µM (highest dose often 114 µM), for the others: at the top dose activity change, negative = inhibition, hits mostly inhibitors; hit rate 4.4% among 390,000; further: on the % scale 0 is the no-effect control and ±100 the full control effect; nearly all actives have a fitted effect of over 50% in size
Target sequence (O75164 whole entry, looked up, the tested form may be a part): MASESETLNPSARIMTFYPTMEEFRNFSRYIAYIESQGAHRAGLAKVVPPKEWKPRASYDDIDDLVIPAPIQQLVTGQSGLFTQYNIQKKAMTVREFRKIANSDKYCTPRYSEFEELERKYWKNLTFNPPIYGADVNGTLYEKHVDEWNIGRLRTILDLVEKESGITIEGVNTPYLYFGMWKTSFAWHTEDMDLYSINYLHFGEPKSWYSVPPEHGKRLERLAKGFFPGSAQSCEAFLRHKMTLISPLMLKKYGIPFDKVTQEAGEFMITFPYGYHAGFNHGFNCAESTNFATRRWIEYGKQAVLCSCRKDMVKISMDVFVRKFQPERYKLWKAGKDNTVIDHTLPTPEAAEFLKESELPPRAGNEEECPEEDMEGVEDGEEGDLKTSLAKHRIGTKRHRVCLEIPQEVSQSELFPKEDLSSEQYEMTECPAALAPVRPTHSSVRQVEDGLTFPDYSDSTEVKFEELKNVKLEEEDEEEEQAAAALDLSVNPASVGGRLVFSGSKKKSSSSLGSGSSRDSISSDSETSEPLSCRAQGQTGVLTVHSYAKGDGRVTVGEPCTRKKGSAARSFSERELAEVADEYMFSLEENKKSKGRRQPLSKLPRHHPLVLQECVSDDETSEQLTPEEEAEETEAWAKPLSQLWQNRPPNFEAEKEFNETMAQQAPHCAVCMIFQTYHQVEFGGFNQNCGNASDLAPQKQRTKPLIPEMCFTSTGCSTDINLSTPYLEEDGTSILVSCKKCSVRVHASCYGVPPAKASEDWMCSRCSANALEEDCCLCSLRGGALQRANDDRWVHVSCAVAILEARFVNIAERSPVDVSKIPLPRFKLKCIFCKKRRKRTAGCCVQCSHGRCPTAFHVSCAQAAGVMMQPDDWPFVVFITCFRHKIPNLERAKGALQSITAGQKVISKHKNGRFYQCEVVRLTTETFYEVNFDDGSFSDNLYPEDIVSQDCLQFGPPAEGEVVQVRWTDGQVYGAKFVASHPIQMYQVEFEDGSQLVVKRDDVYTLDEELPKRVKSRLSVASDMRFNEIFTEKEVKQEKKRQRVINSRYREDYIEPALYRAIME
HP1b chromo inh: HTS for Inhibitors of HP1-beta Chromodomain Interactions with Methylated Histone Tails; Potency, µM (top dose mostly 114 µM), without a hit: top-dose activity change, negative = inhibition, actives largely listed as inhibitors; hit rate 0.56% among 390,000; AlphaScreen HP1-beta / biotin-H3K9me3 peptide binding; Chromobox protein homolog 1 (Homo sapiens), P83916; further: nearly all actives have a fitted effect of over 70% in size
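HP1-beta protein (50 nM final) preincubated 30 min at room temperature with biotinylated H3(1-18)K9me3 peptide (50 nM) in PBS pH 7.4, 0.01% Tween-20, then compound added for 30 min. AlphaScreen streptavidin donor/nickel chelate acceptor beads (10 ug/mL final), 30 min dark, luminescence read.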
G9a block: qHTS Assay for Inhibitors of Histone Lysine Methyltransferase G9a | Histone-lysine N-methyltransferase EHMT2 (Homo sapiens), Q96KQ7 | G9a H3K9 monomethylation, AlphaScreen, 2 h | Potency, µM (highest dose often 102 µM), for the others: at the highest dose activity, negative = inhibition, actives largely listed as inhibitors | hit rate 8.8% among 350,000; further: on the % scale 0 is the no-effect control and ±100 the full control effect; nearly all actives have a fitted effect of over 75% in size
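G9a (20 nM) preincubated 15 min RT with compounds, then 500 nM biotinylated H3K9 peptide and 20 uM SAM added; 2 h RT reaction. Monomethyl-H3K9 product detected by AlphaScreen with anti-H3K9me1 antibody, streptavidin donor and anti-rabbit IgG acceptor beads.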
* marks the source's active call; other numbers are inactive results; ! = a repeat was not active; [ ] = another dose, or the depositor's remark. The call rests on the fitted dose curve; in most records, active means well fitted curve in the direction sought with a large enough effect; inconclusive means small, poorly fitted or top-dose-only effect, or another doubt; inactive means no such curve, though single readings can be large; an effect the other way counts as inactive or inconclusive. Potency means the concentration at half of the fitted maximal effect.

Screening O=c1cc(O)c2c(=O)n(C3CCCCC3)c3ccccc3c2o1 returned BAZ2B block inconclusive, Sfp PPTase inh -5.5%, PLK1 PBD block -3.4%, JMJD2A Tudor inh -30.6%, HP1b chromo inh 30.0% and G9a block inconclusive.
Screening CCOc1ccc(NC(=S)NCc2ccc3[nH]c(C)cc3c2)cc1 returned Sfp PPTase inh -13.0%, PLK1 PBD block -24.4%, JMJD2A Tudor inh 50.1µM*, HP1b chromo inh -14.5% and G9a block inconclusive.
For COc1ccc(O[C@H]2C=C[C@@H](c3ccccc3)O[C@@H]2CO/N=C(\C)CCN2CCc3nc(-c4ccccc4)c(-c4ccccc4)cc3C2)cc1 the results were BAZ2B block -37.7%, Sfp PPTase inh -1.6% and G9a block 31.6µM*.
`O=[N+]([O-])c1ccc(C(c2sc3nc(-c4ccco4)nn3c2O)N2CCN(c3cccc(Cl)c3)CC2)cc1` (centres undefined) gave BAZ2B block inconclusive, JMJD2A Tudor inh inconclusive, HP1b chromo inh -16.4% and G9a block 12.6µM*.
`CC(=O)Nc1c(C(=O)Nc2cccc(C)c2)nnn1-c1ccc(C)cc1` gave BAZ2B block 1.7%, JMJD2A Tudor inh -22.5%, HP1b chromo inh 53.4% and G9a block 5.8%[59 µM].
COc1ccc(S(=O)(=O)N2CCC(N3CCCCC3)CC2)cc1 was read as BAZ2B block 70.8µM*, Sfp PPTase inh inconclusive, PLK1 PBD block -1.3%, JMJD2A Tudor inh 8.91µM*, HP1b chromo inh inconclusive and G9a block inconclusive.
Screening COc1ccccc1N1CCN(C(=O)c2ccc3nc[nH]c3c2)CC1 returned BAZ2B block 4.2%, Sfp PPTase inh -0.3%, PLK1 PBD block -5.8%, JMJD2A Tudor inh -1.4%, HP1b chromo inh 50.6% and G9a block 7.9%[59 µM].
Screening Cc1ccc(S(=O)(=O)N2CCCOC2CNC(=O)C(=O)NCc2ccncc2)cc1 (centres undefined) returned BAZ2B block 0.9%, Sfp PPTase inh 5.2%, PLK1 PBD block 2.3%, JMJD2A Tudor inh -6.1%, HP1b chromo inh 40.3% and G9a block 3.7%[59 µM].
CN(CC(=O)Nc1ccc(F)c(F)c1F)C(=O)CCCc1nc2ccccc2c(=O)[nH]1 was read as BAZ2B block 13.3%, PLK1 PBD block -5.4%, JMJD2A Tudor inh -8.8%, HP1b chromo inh 39.8% and G9a block 23.7%[12.7 µM].
For COCCCn1c(SCC(=O)NC2CCCCC2)nc2ccccc2c1=O the results were BAZ2B block 3.4%, Sfp PPTase inh 2.3%, PLK1 PBD block -7.6%, JMJD2A Tudor inh -12.8%, HP1b chromo inh 6.2% and G9a block 27.9%.
`O=C(Nc1nnc(-c2ccncc2)o1)c1ccccc1` gave BAZ2B block 10µM*, Sfp PPTase inh -5.1%, PLK1 PBD block 7.52µM*, JMJD2A Tudor inh 8.91µM*, HP1b chromo inh 14.3% and G9a block -38.5%.
COc1ccc(C(C[N+](=O)[O-])c2c(C)[nH]c3ccccc23)cc1OC (centres undefined) was read as BAZ2B block inconclusive, Sfp PPTase inh -7.1%, PLK1 PBD block -4.3%, JMJD2A Tudor inh inconclusive, HP1b chromo inh -29.2% and G9a block 9.3%[59 µM].
`O=[N+]([O-])c1ccc(CSCc2ccc([N+](=O)[O-])cc2)cc1` gave PLK1 PBD block 1.1%, JMJD2A Tudor inh -10.4% and HP1b chromo inh -9.0%.
Screening O=c1[nH]nc(-c2cc(-c3ccccc3)nc3ccccc23)o1 returned PLK1 PBD block -25.8%.
CCOC(=O)c1c(C)nc(C)c(C(=O)OCC)c1-c1ccco1 was read as BAZ2B block -34.2%, Sfp PPTase inh -6.1%, PLK1 PBD block -3.4%, JMJD2A Tudor inh 79.4µM*, HP1b chromo inh 7.5% and G9a block 31.6µM*.
Screening Cc1ccc2c(c1)NC(=O)c1cccnc1N2 returned BAZ2B block 3.0%[57.1 µM], Sfp PPTase inh 11.1%, PLK1 PBD block -14.5%, JMJD2A Tudor inh -24.5%, HP1b chromo inh -8.4% and G9a block 44.7µM*.
CCCNC(=O)c1cnc2c(-c3ccc(OCC)c(OCC)c3)c(C)nn2c1-c1ccccc1 was read as BAZ2B block -18.8%, JMJD2A Tudor inh -23.0%, HP1b chromo inh -3.0% and G9a block -2.3%[59 µM].
`Cc1cc(Cl)c(OCCCCNC(C)(C)C)c(Br)c1` gave BAZ2B block inconclusive, Sfp PPTase inh -21.2% and G9a block 8.91µM*.
Screening CC(C)(C)NC(=S)N/N=C\c1ccc(-c2ccc([N+](=O)[O-])cc2)o1 returned BAZ2B block inconclusive, Sfp PPTase inh 31.6µM*, PLK1 PBD block 20.4%, JMJD2A Tudor inh inconclusive, HP1b chromo inh -12.7% and G9a block -11.4%[59 µM].
CCOc1cc(C(N)=O)cc(Cl)c1OCC was read as BAZ2B block -17.8%, Sfp PPTase inh 18.2%, PLK1 PBD block 21.2µM*, JMJD2A Tudor inh inconclusive, HP1b chromo inh 18.1% and G9a block 14.0%[12.7 µM].
COc1ccc(C2Nc3ccccc3C(=O)N2Cc2ccccc2)cc1COc1cccc(Cl)c1 (centres undefined) was read as JMJD2A Tudor inh -2.7%.
`N#Cc1c(Cl)cccc1Oc1ccc([S+](=O)([O-])N2CCN([S+](=O)([O-])c3c(F)cccc3F)CC2)cc1` gave JMJD2A Tudor inh -24.0%.
For Cc1ccnc(SCc2ccc(C(=O)O)cc2)n1 the results were BAZ2B block -3.8%, Sfp PPTase inh 7.0%, PLK1 PBD block 11.9µM*, JMJD2A Tudor inh inconclusive and HP1b chromo inh 32.0%.
For Oc1ccccc1-c1nc(-c2cccs2)c(-c2cccs2)[nH]1 the results were BAZ2B block inconclusive, JMJD2A Tudor inh inconclusive, HP1b chromo inh 40.7% and G9a block -2.5%[59 µM].
Brc1c(C[n+]2ccccc2)nc2ccccn12 was read as BAZ2B block -10.7%, Sfp PPTase inh 18.9%, PLK1 PBD block 6.3%, JMJD2A Tudor inh -13.8%, HP1b chromo inh 45.5% and G9a block inconclusive.
Screening O=C(C1CC1)N1CCc2cc(Br)cc(S(=O)(=O)NCCCN3CCCC3)c21 returned BAZ2B block 7.2%, Sfp PPTase inh 5.2%, PLK1 PBD block -10.1%, JMJD2A Tudor inh inconclusive, HP1b chromo inh 4.1% and G9a block 50.1µM*.
